Fluorescein fluor: fluorescein region autofluorescence; Compound autofluorescence, 480/540 nm, fluorescein-equivalent; stronger effect = higher value; max fluorescein-equivalent concentration, M; actives 0.91% (n = 59,000); in the data active means max fluorescein-equivalent concentration above about 10 nM; inconclusive means between about 1.1 nM and that limit
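Each compound is tested across a concentration series in 100 mM Tris buffer at pH 8.0. After 15 min at room temperature, plates are imaged with 480 nm excitation and 540 nm emission filters, and intensities are converted to fluorescein-equivalent values.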
Resorufin autofl: resorufin region autofluorescence | Compound fluorescence, resorufin region 547/598 nm, buffer; stronger effect = higher value | max dye-equivalent concentration, M | actives 0.04% (n = 59,000) | AID 588
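Compounds in 100 mM Tris, pH 8.0, incubated 15 min at room temperature, then fluorescence read at 547 nm excitation/598 nm emission. Signal converted to dye-equivalent concentration via an on-plate six-point resorufin standard curve, per compound concentration.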
Rhodamine fluor: compound autofluorescence in rhodamine spectral region | Rhodamine-region fluorescence, 547/598 nm, Tris buffer; stronger effect = higher value | max dye-equivalent concentration, M | actives 0.05% (n = 59,000); in the data active means max dye-equivalent concentration above about 11 nM; inconclusive means between about 1.1 nM and that limit
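Steps: pin-transfer compounds into pH 8.0 Tris (100 mM), hold 15 min at room temperature, image with a 547/598 nm filter pair, and convert intensities to rhodamine-equivalent concentration using a six-point on-plate rhodamine series.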
TexasRed autofl: compound fluoresces in the Texas Red spectral region. Compound fluorescence, Texas Red channel, 547/618 nm; stronger effect = higher value. max dye-equivalent concentration, M. actives 0.06% (n = 59,000); in the data active means max dye-equivalent concentration above about 10 nM; inconclusive means between about 1.1 nM and that limit
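Texas Red-region profiling: compounds in 100 mM Tris pH 8.0 were read at 547/618 nm after 15 min at room temperature. Intensities were normalized against a six-point Texas Red standard series to give dye-equivalent concentration.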
A647 fluor: A647 region autofluorescence. max dye-equivalent concentration, M. Compound fluorescence, A647 channel (570/671 nm), Tris buffer. AID 592. 59,000 tested, under 10 active
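Each compound's intrinsic fluorescence at 570 nm excitation and 671 nm emission is measured across its concentration series in 100 mM Tris, pH 8.0, after 15 min at room temperature, and reported relative to an A647 curve.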
A488 fluor: compound fluoresces in the A488 spectral region. actives 0.1% (n = 59,000). max dye equivalency, M. compound autofluorescence, A488 spectral region, dye equivalency; Compound Type: qHTS ECL - MLSMR
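Read-out: relative fluorescence at 480/540 nm, expressed as Alexa 488 dye-equivalent concentration from a six-point A488 standard included per plate. Conditions: 100 mM Tris, pH 8.0; 15 min incubation, room temperature.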
A number is an active result; ! = not confirmed by another sample. The list is not random: actives were taken first. Their share in the collection is about 0.9%. Unless noted, how the calls were made is not given here.

COCCn1c(=O)c(C)nc2cnc(Nc3cccc(OC)c3)nc21 was read as Fluorescein fluor inactive, Resorufin autofl inactive, Rhodamine fluor inactive, TexasRed autofl inactive, A647 fluor inactive and A488 fluor inactive.
For O=C(c1cnn2c(C(F)(F)F)cc(-c3ccc4c(c3)OCO4)nc12)N1CCCCC1 the results were Fluorescein fluor inactive, Resorufin autofl inactive, Rhodamine fluor inactive, TexasRed autofl inactive, A647 fluor inactive and A488 fluor inactive.
C1=C(c2ccc(-c3ccccc3)cc2)Nc2ncnn2C1c1ccco1 (stereo not drawn) was read as Fluorescein fluor 1.4e-07M, Resorufin autofl inactive, Rhodamine fluor inactive, TexasRed autofl inactive, A647 fluor inactive and A488 fluor inconclusive.
CCc1cc2c(=O)c(-c3ccc4c(c3)OCCO4)coc2cc1OC(=O)c1ccco1 was read as Fluorescein fluor inactive, Resorufin autofl inactive, Rhodamine fluor inactive, TexasRed autofl inactive, A647 fluor inactive and A488 fluor inactive.
Screening Fc1cccc(Cl)c1/C=N\N=C1c2ccccc2-c2ccccc21 returned Fluorescein fluor inactive, Resorufin autofl inactive, Rhodamine fluor inactive, TexasRed autofl inactive, A647 fluor inactive and A488 fluor inactive.
For CC(C)N1CC=C2C(C#N)=C(N)C(C#N)(C#N)C(c3ccccc3)C2C1 (stereo not drawn) the results were Fluorescein fluor 1.6e-07M, Resorufin autofl inactive, Rhodamine fluor inactive, TexasRed autofl inactive, A647 fluor inactive and A488 fluor inconclusive.
`CN(C)c1ccc(/C=N/n2ncc3ccccc32)cc1` gave Fluorescein fluor inactive, Resorufin autofl inactive, Rhodamine fluor inactive, TexasRed autofl inactive, A647 fluor inactive and A488 fluor inactive.
For O=C1c2ccccc2-c2n[nH]c3cccc1c23 the results were Fluorescein fluor 4.73e-08M, Resorufin autofl inactive, Rhodamine fluor inactive, TexasRed autofl inactive, A647 fluor inactive and A488 fluor inconclusive.
CCOC(=O)C1CCN(c2nc3ccccc3nc2C(C#N)C(=O)OC(C)COC)CC1 (stereo not drawn) was read as Fluorescein fluor inconclusive, Resorufin autofl inactive, Rhodamine fluor inactive, TexasRed autofl inactive, A647 fluor inactive and A488 fluor inactive.
For CC(CCc1nc2ccccc2s1)(c1ccc(O)cc1)c1ccc(O)cc1 the results were Fluorescein fluor inconclusive, Resorufin autofl inactive, Rhodamine fluor inactive, TexasRed autofl inactive, A647 fluor inactive and A488 fluor inactive.
Cn1c(Sc2ccc(-c3cccnc3)n2C)ccc1-c1cccnc1 was read as Fluorescein fluor inactive, Resorufin autofl inactive, Rhodamine fluor inactive, TexasRed autofl inactive, A647 fluor inactive and A488 fluor inactive.
Cc1cc(N=Cc2c(O)n(-c3ccc4c(c3)OCO4)c(=O)c3ccccc23)ccn1 was read as Fluorescein fluor inconclusive, Resorufin autofl inactive, Rhodamine fluor inactive, TexasRed autofl inconclusive, A647 fluor inactive and A488 fluor inactive.
`CCN(CC)c1ccc(C=N/C(C#N)=C(\N)C#N)cc1` gave Fluorescein fluor 5.03e-07M, Resorufin autofl inactive, Rhodamine fluor inconclusive, TexasRed autofl inconclusive, A647 fluor inactive and A488 fluor 2.56e-08M.
`CN1[C@@H]2CC[C@H]1CC(OC(=O)[C@@H](CO)c1ccccc1)C2` (stereo partly drawn) gave Fluorescein fluor 3e-08M!, Resorufin autofl inactive, Rhodamine fluor inactive, TexasRed autofl inconclusive, A647 fluor inactive and A488 fluor inactive.
CCNc1ncc2nc(-c3cccs3)c(=O)n(CCC#N)c2n1 was read as Fluorescein fluor 1.4e-08M, Resorufin autofl inactive, Rhodamine fluor inactive, TexasRed autofl inactive, A647 fluor inactive and A488 fluor inactive.
CN1CCc2c(sc(/N=C/c3ccco3)c2C(N)=O)C1 was read as Fluorescein fluor 2.5e-08M, Resorufin autofl inactive, Rhodamine fluor inactive, TexasRed autofl inactive, A647 fluor inactive and A488 fluor inconclusive.
For CN1/C(=C\P(=O)(N(C)C)N(C)C)C(C)(C)c2ccccc21 the results were Fluorescein fluor inconclusive, Resorufin autofl 1.04e-08M, Rhodamine fluor 1.16e-08M, TexasRed autofl 4.68e-08M, A647 fluor inactive and A488 fluor inactive.
Screening COc1ccc(C2C=C(c3ccc(C)cc3)Nc3ncnn32)cc1 (stereo not drawn) returned Fluorescein fluor 1.1e-08M, Resorufin autofl inactive, Rhodamine fluor inactive, TexasRed autofl inactive, A647 fluor inactive and A488 fluor inactive.
Screening CN(C)c1ncc2nc(-c3cccs3)c(=O)n(C3CC3)c2n1 returned Fluorescein fluor 1.5e-08M, Resorufin autofl inactive, Rhodamine fluor inactive, TexasRed autofl inactive, A647 fluor inactive and A488 fluor inactive.
For CC(=O)C1=C(C)OC(N)=C(C#N)C1c1ccco1 (stereo not drawn) the results were Fluorescein fluor inconclusive, Resorufin autofl inactive, Rhodamine fluor inactive, TexasRed autofl inactive, A647 fluor inactive and A488 fluor inactive.
COCCn1c(=O)c(-c2ccc(OC)cc2)nc2cnc(Nc3cccc(OC)c3)nc21 was read as Fluorescein fluor 1e-08M, Resorufin autofl inactive, Rhodamine fluor inactive, TexasRed autofl inactive, A647 fluor inactive and A488 fluor inactive.
`O=C(/C=C\c1ccc(O)cc1)c1ccc(O)cc1O` gave Fluorescein fluor 3.71e-08M, Resorufin autofl inactive, Rhodamine fluor inactive, TexasRed autofl inconclusive, A647 fluor inactive and A488 fluor inconclusive.
Screening CCOC(=O)c1c(C)[nH]c(C)c1C(=O)Cn1nnc(-c2ccccc2C)n1 returned Fluorescein fluor 1.01e-08M, Resorufin autofl inactive, Rhodamine fluor inactive, TexasRed autofl inactive, A647 fluor inactive and A488 fluor inactive.
`CCOC(=O)C(C(=O)OCC)c1cc(Br)c2noc3c2c1C(=O)c1ccccc1-3` gave Fluorescein fluor 2.6e-07M, Resorufin autofl inactive, Rhodamine fluor inactive, TexasRed autofl inactive, A647 fluor inactive and A488 fluor 1.2e-08M.
For Nc1ncnc2nc[nH]c12.Nc1ncnc2nc[nH]c12.[Cl][Pt]([Cl])([Cl])[Cl] the results were Fluorescein fluor inactive, Resorufin autofl inactive, Rhodamine fluor inactive, TexasRed autofl inactive, A647 fluor inactive and A488 fluor inactive.
CC(NC(=O)c1ccccc1)(C(=O)O)C(=O)O was read as Fluorescein fluor inactive, Resorufin autofl inactive, Rhodamine fluor inactive, TexasRed autofl inactive, A647 fluor inactive and A488 fluor inactive.
Screening Cc1nc2cncnc2n(Cc2ccccc2)c1=O returned Fluorescein fluor inactive, Resorufin autofl inactive, Rhodamine fluor inactive, TexasRed autofl inactive, A647 fluor inactive and A488 fluor inactive.
`CCOC(=O)N1CCN(c2c(NCCCN(CC)Cc3ccccc3)c(=O)c2=O)CC1` gave Fluorescein fluor inactive, Resorufin autofl inactive, Rhodamine fluor inactive, TexasRed autofl inconclusive, A647 fluor inactive and A488 fluor inactive.
`CCCCOc1ccc(-c2c(C#N)c(N)nc(SCC(N)=O)c2C#N)cc1` gave Fluorescein fluor 1e-08M, Resorufin autofl inactive, Rhodamine fluor inconclusive, TexasRed autofl inconclusive, A647 fluor inactive and A488 fluor inactive.

Source: PubChem (National Center for Advancing Translational Sciences (NCATS))
